The source of these data is ChEMBL document CHEMBL2218924, “A broad activity screen in support of a chemogenomic map for kinase signalling research and drug discovery” (Biochem J, 2013).

Experiment [1] addresses Homeodomain-interacting protein kinase 3 (Homo sapiens) (UniProt Q9H422). The note with it: at 10 µM.
Experiment [2] has as its target T1, Serine/threonine-protein kinase haspin (Homo sapiens) (UniProt Q8TF76).
T1 sequence (whole entry): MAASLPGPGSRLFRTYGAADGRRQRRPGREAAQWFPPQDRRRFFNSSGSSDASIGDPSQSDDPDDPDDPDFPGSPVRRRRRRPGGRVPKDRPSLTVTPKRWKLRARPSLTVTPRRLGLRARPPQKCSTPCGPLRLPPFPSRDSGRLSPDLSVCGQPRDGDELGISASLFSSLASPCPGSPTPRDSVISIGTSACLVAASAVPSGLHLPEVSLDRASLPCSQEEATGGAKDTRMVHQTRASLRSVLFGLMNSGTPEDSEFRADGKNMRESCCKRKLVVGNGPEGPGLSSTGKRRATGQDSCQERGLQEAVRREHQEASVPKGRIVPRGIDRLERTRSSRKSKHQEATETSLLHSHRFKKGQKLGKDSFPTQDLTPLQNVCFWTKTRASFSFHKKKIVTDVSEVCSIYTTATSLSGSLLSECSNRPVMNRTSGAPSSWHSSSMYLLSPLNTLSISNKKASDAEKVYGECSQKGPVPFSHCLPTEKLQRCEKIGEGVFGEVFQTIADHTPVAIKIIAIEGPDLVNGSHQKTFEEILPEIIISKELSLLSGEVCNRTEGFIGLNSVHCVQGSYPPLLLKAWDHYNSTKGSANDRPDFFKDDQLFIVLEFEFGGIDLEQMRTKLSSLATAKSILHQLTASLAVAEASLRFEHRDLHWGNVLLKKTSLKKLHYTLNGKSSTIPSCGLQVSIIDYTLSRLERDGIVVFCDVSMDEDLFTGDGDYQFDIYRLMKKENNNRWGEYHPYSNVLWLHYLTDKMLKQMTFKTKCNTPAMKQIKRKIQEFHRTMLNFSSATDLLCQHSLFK
The note with it: at 1 µM.

The target of experiment [3] is T1, Serine/threonine-protein kinase haspin (Homo sapiens). The note with it: at 10 µM.
Experiment [4] deals with Tyrosine-protein kinase HCK (Homo sapiens) (UniProt P08631). The following applies: at 1 µM.
Chain of Tyrosine-protein kinase HCK (Homo sapiens) (P08631 2-526 limits assumed): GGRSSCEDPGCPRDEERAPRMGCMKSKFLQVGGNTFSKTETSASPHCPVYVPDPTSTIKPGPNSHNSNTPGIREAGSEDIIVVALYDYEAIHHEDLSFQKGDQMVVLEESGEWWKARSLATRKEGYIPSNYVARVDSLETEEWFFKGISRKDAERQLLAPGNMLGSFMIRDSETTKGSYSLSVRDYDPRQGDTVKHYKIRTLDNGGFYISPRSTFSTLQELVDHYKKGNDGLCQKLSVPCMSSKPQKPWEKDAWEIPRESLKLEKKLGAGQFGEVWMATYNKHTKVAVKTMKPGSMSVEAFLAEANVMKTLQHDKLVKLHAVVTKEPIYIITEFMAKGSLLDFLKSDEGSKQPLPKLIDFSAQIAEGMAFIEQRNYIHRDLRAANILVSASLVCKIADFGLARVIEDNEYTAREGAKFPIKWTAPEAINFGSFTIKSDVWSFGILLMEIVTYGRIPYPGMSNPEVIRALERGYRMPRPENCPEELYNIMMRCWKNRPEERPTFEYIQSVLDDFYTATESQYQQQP
For experiment [5] the target is unchanged. The note with it: at 10 µM.
Experiment [6] shares this target. The following applies: at 1 µM. The source holds these as a separate data set.
For experiment [7] the target is unchanged. The note with it: at 10 µM. The source holds these as a separate data set.
Experiment [8] deals with Insulin-like growth factor 1 receptor (Homo sapiens) (UniProt P08069). The note with it: at 1 µM.
Chain of Insulin-like growth factor 1 receptor (Homo sapiens) (P08069 31-736 limits assumed): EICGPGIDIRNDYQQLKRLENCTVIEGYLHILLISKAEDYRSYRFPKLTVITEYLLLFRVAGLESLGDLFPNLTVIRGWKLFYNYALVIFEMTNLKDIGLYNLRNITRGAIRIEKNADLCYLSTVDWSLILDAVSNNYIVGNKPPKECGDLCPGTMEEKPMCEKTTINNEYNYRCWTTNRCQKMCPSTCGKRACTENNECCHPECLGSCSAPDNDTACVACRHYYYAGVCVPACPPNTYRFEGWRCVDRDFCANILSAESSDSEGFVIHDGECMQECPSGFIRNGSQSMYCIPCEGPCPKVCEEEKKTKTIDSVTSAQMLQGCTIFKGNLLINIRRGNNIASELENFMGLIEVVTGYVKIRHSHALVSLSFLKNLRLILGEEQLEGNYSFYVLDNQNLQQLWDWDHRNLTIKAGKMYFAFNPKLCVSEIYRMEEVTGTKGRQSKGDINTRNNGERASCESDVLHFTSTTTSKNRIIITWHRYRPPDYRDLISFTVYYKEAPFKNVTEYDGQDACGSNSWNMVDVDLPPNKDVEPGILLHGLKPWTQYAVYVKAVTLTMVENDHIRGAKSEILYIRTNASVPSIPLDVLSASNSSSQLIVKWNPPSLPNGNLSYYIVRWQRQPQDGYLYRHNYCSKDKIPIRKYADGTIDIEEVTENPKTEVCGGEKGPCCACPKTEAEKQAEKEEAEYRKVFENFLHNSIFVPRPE
Chain of Insulin-like growth factor 1 receptor (Homo sapiens) (P08069 741-1367 limits assumed): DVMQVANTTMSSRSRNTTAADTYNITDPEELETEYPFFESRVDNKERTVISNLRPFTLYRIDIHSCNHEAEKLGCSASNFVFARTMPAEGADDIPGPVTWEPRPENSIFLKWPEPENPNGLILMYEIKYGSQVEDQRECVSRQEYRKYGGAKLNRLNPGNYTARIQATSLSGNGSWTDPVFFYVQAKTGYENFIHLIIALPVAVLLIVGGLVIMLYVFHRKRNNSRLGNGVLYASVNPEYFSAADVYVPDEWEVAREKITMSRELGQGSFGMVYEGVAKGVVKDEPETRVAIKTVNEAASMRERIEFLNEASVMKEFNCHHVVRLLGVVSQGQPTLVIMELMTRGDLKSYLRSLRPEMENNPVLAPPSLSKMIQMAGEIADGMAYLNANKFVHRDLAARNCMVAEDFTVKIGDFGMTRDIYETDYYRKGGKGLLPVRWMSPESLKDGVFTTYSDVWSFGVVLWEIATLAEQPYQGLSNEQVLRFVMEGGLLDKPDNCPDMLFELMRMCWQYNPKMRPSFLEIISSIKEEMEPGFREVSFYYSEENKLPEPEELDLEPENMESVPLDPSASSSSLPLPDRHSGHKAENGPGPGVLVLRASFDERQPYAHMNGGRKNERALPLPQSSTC
For experiment [9] the target is unchanged. The following applies: at 10 µM.
The target of experiment [10] is T2, Protein kinase C zeta type (Homo sapiens) (UniProt Q05513).
T2 sequence (whole entry): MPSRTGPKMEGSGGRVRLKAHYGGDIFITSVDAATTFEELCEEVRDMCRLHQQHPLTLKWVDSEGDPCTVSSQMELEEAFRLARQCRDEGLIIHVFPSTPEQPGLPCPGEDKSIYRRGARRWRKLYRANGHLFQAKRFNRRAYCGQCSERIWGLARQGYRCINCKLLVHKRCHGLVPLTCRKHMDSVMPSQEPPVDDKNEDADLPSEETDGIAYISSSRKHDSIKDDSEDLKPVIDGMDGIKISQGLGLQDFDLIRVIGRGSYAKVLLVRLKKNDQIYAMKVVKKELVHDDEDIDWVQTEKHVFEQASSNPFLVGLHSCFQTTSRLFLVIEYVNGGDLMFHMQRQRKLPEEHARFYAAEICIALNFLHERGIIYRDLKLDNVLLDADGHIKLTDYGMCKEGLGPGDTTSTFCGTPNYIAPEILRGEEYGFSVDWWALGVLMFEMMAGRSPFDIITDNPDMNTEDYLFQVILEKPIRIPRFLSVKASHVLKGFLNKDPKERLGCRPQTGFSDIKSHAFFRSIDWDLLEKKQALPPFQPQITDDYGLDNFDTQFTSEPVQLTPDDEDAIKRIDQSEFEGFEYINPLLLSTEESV
The following applies: at 10 µM.

The target of experiment [11] is Protein kinase C eta type (Homo sapiens) (UniProt P24723). The following applies: at 1 µM.
Chain of Protein kinase C eta type (Homo sapiens) (P24723 whole entry): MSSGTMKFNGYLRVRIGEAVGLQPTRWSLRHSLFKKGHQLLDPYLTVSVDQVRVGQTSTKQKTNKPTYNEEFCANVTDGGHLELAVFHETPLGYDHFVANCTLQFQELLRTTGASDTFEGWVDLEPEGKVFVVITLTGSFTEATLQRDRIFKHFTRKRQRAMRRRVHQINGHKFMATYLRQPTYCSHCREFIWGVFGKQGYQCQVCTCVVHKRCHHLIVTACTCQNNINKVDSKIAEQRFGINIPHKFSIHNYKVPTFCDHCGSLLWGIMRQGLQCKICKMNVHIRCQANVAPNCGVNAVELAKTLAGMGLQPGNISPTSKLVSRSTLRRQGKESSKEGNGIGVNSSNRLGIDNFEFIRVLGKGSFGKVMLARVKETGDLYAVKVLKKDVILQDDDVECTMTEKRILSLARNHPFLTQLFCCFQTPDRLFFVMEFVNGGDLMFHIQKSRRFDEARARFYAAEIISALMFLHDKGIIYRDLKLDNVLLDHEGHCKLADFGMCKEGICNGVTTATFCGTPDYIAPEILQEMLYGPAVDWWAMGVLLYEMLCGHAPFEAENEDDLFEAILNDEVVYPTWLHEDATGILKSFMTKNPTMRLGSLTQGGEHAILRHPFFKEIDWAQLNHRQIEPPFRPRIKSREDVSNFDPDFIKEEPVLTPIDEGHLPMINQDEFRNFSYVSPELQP
The target is the same in experiment [12]. The note with it: at 10 µM.
The target in experiment [13] is Protein kinase C theta type (Homo sapiens) (UniProt Q04759). The note with it: at 1 µM.
Chain of Protein kinase C theta type (Homo sapiens) (Q04759 whole entry, looked up): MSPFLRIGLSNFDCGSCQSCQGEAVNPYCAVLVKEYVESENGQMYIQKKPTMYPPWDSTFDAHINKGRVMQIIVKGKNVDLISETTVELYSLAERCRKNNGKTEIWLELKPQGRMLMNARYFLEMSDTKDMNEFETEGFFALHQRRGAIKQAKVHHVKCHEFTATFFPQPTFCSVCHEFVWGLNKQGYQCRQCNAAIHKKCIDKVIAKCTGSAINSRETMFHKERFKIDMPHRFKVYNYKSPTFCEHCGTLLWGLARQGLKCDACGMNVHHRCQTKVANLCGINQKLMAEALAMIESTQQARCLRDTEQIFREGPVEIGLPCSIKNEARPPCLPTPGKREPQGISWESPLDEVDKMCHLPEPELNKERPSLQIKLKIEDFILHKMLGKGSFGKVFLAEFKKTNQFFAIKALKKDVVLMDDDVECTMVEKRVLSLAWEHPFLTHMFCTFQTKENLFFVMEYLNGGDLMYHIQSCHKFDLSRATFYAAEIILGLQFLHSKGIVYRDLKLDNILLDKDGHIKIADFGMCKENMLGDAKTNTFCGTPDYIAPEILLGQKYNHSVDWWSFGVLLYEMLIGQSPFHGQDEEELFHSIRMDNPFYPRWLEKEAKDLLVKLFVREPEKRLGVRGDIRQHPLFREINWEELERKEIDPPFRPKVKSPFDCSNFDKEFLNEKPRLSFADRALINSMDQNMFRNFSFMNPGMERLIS
The target is the same in experiment [14]. The following applies: at 10 µM.
Experiment [15] concerns the target T3, Protein kinase C iota type (Homo sapiens) (UniProt P41743).
T3 sequence (whole entry): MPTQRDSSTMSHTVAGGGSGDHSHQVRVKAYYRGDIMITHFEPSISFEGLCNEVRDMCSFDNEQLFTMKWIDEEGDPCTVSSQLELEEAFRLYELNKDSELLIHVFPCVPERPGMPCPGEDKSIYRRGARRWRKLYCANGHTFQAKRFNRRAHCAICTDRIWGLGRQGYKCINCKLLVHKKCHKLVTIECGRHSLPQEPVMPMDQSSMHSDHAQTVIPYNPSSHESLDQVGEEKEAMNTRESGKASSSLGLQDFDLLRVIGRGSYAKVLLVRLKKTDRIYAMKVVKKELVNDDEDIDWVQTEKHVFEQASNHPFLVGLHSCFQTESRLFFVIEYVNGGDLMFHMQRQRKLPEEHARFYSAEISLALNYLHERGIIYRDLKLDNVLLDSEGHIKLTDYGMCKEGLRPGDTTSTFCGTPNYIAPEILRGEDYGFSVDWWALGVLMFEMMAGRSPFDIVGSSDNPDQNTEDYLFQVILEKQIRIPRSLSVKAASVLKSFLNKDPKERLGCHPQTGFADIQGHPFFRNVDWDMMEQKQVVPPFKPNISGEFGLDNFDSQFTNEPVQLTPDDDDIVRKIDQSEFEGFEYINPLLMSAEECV
The following applies: at 1 µM.

The target of experiment [16] is T3, Protein kinase C iota type (Homo sapiens). The following applies: at 10 µM.
Experiment [17] addresses T4, Serine/threonine-protein kinase D1 (Homo sapiens) (UniProt Q15139).
T4 sequence (whole entry): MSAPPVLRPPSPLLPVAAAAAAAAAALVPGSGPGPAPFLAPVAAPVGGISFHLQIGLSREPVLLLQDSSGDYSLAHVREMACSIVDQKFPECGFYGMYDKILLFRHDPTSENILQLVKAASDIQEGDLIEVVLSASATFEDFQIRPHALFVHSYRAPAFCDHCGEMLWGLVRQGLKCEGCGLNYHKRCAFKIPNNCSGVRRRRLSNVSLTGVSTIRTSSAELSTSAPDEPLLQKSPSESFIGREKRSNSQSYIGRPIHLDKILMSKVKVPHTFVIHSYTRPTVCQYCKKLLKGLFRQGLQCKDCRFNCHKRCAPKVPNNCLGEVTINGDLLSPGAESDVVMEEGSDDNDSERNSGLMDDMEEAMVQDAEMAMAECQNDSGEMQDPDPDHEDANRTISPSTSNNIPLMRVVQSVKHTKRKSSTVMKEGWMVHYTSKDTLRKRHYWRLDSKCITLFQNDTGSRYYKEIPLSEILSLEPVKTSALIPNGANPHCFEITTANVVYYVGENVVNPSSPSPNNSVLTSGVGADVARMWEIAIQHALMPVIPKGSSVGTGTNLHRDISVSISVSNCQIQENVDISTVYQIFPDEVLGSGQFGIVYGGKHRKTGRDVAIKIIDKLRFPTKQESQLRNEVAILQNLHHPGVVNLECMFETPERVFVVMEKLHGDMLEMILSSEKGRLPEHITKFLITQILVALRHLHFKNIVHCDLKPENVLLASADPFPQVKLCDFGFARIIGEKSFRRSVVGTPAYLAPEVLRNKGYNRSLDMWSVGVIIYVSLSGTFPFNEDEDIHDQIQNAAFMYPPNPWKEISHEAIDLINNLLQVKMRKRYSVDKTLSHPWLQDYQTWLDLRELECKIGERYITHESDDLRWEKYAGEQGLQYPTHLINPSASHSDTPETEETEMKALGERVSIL
The following applies: at 1 µM.

Experiment [18] concerns the target T4, Serine/threonine-protein kinase D1 (Homo sapiens). The following applies: at 10 µM.
For experiment [19], the target named is T5, Serine/threonine-protein kinase D2 (Homo sapiens) (UniProt Q9BZL6).
T5 sequence (whole entry): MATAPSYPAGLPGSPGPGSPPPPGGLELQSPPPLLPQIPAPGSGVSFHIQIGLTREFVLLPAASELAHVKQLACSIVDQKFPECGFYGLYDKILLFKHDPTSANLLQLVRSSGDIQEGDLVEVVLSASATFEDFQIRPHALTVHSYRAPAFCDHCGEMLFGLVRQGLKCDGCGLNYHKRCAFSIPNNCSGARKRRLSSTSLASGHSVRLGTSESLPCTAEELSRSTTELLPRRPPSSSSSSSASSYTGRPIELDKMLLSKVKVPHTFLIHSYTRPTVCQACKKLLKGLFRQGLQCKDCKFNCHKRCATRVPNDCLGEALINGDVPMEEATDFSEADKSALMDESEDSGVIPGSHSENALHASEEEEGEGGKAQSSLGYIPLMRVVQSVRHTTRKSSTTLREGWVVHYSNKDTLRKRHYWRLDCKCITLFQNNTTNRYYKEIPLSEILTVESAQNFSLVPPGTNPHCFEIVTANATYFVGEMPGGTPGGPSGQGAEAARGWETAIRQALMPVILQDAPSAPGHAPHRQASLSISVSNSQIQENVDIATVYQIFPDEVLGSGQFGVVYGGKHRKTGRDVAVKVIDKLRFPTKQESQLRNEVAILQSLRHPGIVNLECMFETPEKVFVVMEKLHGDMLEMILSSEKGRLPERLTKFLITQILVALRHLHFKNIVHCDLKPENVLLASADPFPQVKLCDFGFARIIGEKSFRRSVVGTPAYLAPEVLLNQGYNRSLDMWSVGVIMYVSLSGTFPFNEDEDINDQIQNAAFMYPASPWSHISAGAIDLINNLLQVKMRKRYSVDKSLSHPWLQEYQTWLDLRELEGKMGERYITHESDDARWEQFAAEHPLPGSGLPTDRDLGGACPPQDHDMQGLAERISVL
The following applies: at 1 µM.

In experiment [20] the target is T5, Serine/threonine-protein kinase D2 (Homo sapiens). The note with it: at 10 µM.

Chain of Homeodomain-interacting protein kinase 3 (Homo sapiens) (Q9H422 whole entry, looked up): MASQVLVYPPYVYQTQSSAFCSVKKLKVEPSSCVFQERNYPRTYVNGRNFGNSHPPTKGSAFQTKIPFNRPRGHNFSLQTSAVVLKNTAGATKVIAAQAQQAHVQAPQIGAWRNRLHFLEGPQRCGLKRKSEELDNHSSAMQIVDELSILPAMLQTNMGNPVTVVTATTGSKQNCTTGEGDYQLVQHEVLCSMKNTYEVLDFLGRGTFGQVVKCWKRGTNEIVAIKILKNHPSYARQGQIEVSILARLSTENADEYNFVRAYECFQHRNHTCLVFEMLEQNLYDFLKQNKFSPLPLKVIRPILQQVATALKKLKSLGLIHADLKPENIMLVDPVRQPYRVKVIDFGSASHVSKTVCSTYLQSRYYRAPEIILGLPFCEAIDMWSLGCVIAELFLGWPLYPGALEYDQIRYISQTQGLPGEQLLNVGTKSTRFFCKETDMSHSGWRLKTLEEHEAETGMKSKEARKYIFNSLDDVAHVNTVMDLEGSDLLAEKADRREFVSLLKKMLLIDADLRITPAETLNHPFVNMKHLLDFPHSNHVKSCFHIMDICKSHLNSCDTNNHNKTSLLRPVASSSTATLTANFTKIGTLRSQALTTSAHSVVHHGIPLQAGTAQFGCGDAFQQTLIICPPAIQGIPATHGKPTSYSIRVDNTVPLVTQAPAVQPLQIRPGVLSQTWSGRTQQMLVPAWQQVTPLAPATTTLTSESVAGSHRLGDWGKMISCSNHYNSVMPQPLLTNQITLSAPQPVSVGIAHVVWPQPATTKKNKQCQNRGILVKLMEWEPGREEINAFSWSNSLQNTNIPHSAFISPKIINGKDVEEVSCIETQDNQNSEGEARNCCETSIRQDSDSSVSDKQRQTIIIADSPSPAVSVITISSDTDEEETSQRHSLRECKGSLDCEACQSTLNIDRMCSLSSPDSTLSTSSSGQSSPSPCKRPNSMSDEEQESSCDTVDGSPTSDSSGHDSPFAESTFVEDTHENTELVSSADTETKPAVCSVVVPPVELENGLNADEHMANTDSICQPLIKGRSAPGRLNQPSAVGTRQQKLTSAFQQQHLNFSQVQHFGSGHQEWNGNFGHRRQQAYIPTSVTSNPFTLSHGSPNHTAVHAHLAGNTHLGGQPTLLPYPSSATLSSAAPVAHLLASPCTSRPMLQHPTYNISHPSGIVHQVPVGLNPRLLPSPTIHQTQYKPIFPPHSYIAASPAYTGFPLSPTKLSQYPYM

In general, residual activity refers to the signal under treatment as a percentage of the control signal. For `Nc1ccc2ncnc(NCCc3ccc(Oc4ccccc4)cc3)c2c1`, the residual activity in experiment [1] turned out to be 93%; in experiment [2] it was 75%; in [3], 23%; in experiment [4], 67%; in experiment [5], 32%; in experiment [6], 97%. Further, the residual activity in experiment [7] worked out at 89%; in experiment [8], 138%; in experiment [9], 114%; in [10] it was 96%; in experiment [11] it was 102%; in [12], 90%. Also, the residual activity in [13] is 108%; in [14], 105%; in experiment [15], 113% (inactive); in [16], 111%; in [17], 91%; in experiment [18] it was 82%. Also, the residual activity in [19] stood at 107%; in experiment [20], 102%.

`CCN(CC)CCCCN1c2ccccc2Oc2ccc(Cl)cc21`: the residual activity in experiment [1] is 99%; in experiment [2], 81%; in [3], 36%; in experiment [4], 101%; in experiment [5], 103%; in experiment [6], 109%. In addition, the residual activity in [7] is 112%; in experiment [8] it was 136%; in experiment [9], 90%; in experiment [10] it was 112%; in experiment [11], 118%; in experiment [12] it was 98%. The residual activity in [13] was 123%; in experiment [14], 90%; in experiment [15], 94% (inactive); in experiment [16], 89%; in experiment [17], 92%; in [18], 95%. Also, the results for the residual activity in [19] and in [20] were 97% and 109%, respectively.

For `Nc1nc(Nc2ccc(S(N)(=O)=O)cc2)nn1C(=S)Nc1c(F)cccc1F`, the residual activity turned out to be 21% in experiment [1]; 10% in experiment [4]; 4% in [5]; 13% in experiment [6]; 1% in experiment [7]; 109% in [8]. For the same compound, the residual activity was 98% in experiment [9]; 77% in experiment [10]; 30% in experiment [11]; 4% in [12]; 10% in [13]; 2% in experiment [14]. Moreover, the residual activity in experiment [16] was determined as 80%; in experiment [17] it was 2%; in experiment [18] it was 4%; in experiment [19] it was 45%; in experiment [20], 6%.

Consider `O=C(Nc1cccc(Nc2cc(Nc3cccc(C(F)(F)F)c3)ncn2)c1)C1CC1`, for which the residual activity is 102% in [1]; 110% in [2]; 82% in experiment [3]; 96% in experiment [4]; 52% in experiment [5]; 98% in [6]. Further, the residual activity in experiment [7] was determined as 83%; in experiment [8] it was 141%; in [9] it was 115%; in experiment [10], 87%; in [11] it was 117%; in experiment [12] it was 87%. For the same compound, the residual activity in [14] was 80%; in experiment [15], 97% (inactive); in experiment [16], 111%; in experiment [17], 99%; in experiment [18] it was 88%; in experiment [19], 107%. Further, the residual activity in [20] turned out to be 110%.
